Screening results: PubChem, National Center for Advancing Translational Sciences (NCATS)
Pf growth 96h = P. falciparum growth inhibition at 96 hour, primary screen for plastid delayed-death inhibitors; Potency, µM (series often up to 28.7 µM), usual class: inhibitors; 320,000 compounds, 6.9% hits; P. falciparum luciferase reporter growth, 96 h
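Infected RBCs, 2% Hct / 0.05% parasitemia final; luciferase-reporter P. falciparum; cpd 96 h, 37 C, 5% CO2; luciferase detection reagent; luminescence.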
Pf growth 48h = P. falciparum growth inhibition at 48 hours (one generation) | P. falciparum luciferase growth in erythrocytes, 48 h | Potency, µM (highest dose often 28.7 µM), usual class: inhibitors | 310,000 compounds, 5.9% hits
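First compound was added to culture medium, then infected red cells at 0.1% parasitemia and 2% hematocrit (final). After incubation at 37 C under 5% CO2, luciferase detection reagent was dispensed and light output recorded.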
SARS PLpro yeast = blocks SARS-CoV papain-like protease in a yeast assay; S. cerevisiae expressing SARS-CoV PLpro, growth rescue; Potency, µM (top dose mostly 32.9 µM), usual class: activators; 330,000 compounds, 0.19% hits; AID 485353; calls by dose curve; further: nearly all actives have a fitted effect of over 55% in size
NS1 inh = inhibitors of influenza NS1 protein function | Potency, µM (titrated, usually from 46.1 µM) | 270,000 compounds, 0.4% hits | AID 2326; calls by dose curve; further: actives are rising curves; nearly all actives have a fitted effect of over 50% in size
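Compounds were scored for reversing the slow growth caused by influenza A NS1 in S. cerevisiae, measured by optical density at 600 nm. Assay medium contained 2% galactose at pH 6.0; NS1-free yeast of the same strain were the positive control.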
A number is an active result; - = inactive; ? = inconclusive; . = no result shown. Compounds with a hit are over-represented: about 10% of the library has one in this group of screens. Unless noted, the call rests on the fitted dose curve; in most records, active means well fitted inhibition curve with a large enough effect; inconclusive means small, poorly fitted or top-dose-only effect, or another doubt; inactive means no such curve, though single readings can be large or run the other way.

SMILES	Pf growth 96h	Pf growth 48h	SARS PLpro yeast	NS1 inh
Cc1ccc(-c2nnn(CC(=O)N(c3ccccc3)C(C(=O)NCC3CCCO3)c3cccs3)n2)o1 (stereo unspecified)	10µM	-	-	.
COC(=O)c1cn(NC(=O)C2CCCO2)c(=O)c2ccccc12 (stereo unspecified)	12µM	-	-	?
Cc1ccc2c(=O)cc(C(=O)NCc3ccccc3)oc2c1C	-	-	-	-
CC(=O)Nc1cccc(NC(=O)CSc2nc(=O)n(CCN3CCOCC3)c3c2CCCC3)c1	-	-	-	.
c1ccc(-c2nc(NCc3cccnc3)c3oc4ccccc4c3n2)cc1	9.28µM	?	-	-
Cc1ccc(S(=O)(=O)c2c(O)c3ccc(C(=O)O)cc3[nH]c2=O)cc1	-	-	-	-
O=C(COc1ccc(S(=O)(=O)NC2CCCCC2)cc1)NC1CC1	-	-	-	-
Nc1nccnc1C(=O)OCC(=O)NNC(=O)c1ccccc1	-	-	-	-
Cc1c(N=C2N=C(NC(=O)NC(C)(C)C)c3ccccc32)c(=O)n(-c2ccccc2)n1C	?	13.1µM	-	.
Cc1n[nH]c(=S)n1-c1ccc(Cl)cc1	5.9µM	-	-	-
CC(C)(C)c1ccccc1NC(=S)NC1CCCCC1	9.3µM	?	?	.
O=C(O)c1cc(S(=O)(=O)N2CCN(S(=O)(=O)c3ccccc3)CC2)ccc1Cl	-	.	-	-
CC(=O)Nc1cc2nn(-c3ccccc3)nc2cc1C	13µM	-	-	-
Nc1[nH]c(=O)nc2c1ncn2[C@H]1O[C@@H](CO)[C@@H](O)[C@@H]1O	.	.	.	-
COc1ccc(CSCC(=O)N/N=C/c2ccc(OCC(=O)NCc3ccco3)cc2)cc1	-	-	-	-
O=C(c1cccc(-n2cccc2)c1)N1CCN(S(=O)(=O)c2ccccc2Br)CC1	?	?	-	.
CC(=O)Nc1c2c(nn1-c1ccc(F)cc1)CSC2	-	-	-	-
Cc1ccc(-c2nc3ccccc3[nH]2)cc1NC(=O)c1ccc2c(c1)OCO2	?	?	-	-
COc1ccccc1C(=O)NC(=O)COC(=O)c1cc[n+]([O-])cc1	-	-	-	.
CCCCCC(=O)OC(CN1CCCCC1)CN1CCCC1=O (stereo unspecified)	10.4µM	-	-	?
CC(=O)Nc1ccc(C(=O)NCC2CCCCC2)cc1	-	-	-	-
Cc1ccc(OC(C)C(=O)N2CCc3ccccc32)cc1 (stereo unspecified)	.	2.94µM	-	-
CC1(c2ccc(Cl)cc2)NC(=O)N(CC(=O)Nc2cccnc2Cl)C1=O (stereo unspecified)	-	-	-	.
COC(=O)c1ccccc1NC1=C/C(=N\S(=O)(=O)c2cccs2)c2ccccc2C1=O	0.66µM	.	-	-
CC1C/C(=C/c2ccccn2)C(=O)/C(=C/c2ccccn2)C1 (stereo unspecified)	?	2.6µM	-	.
SMILES	Pf growth 96h	Pf growth 48h	SARS PLpro yeast	NS1 inh
COc1ccc(NC(=O)C2CCN(S(=O)(=O)c3ccc4c(c3)NC(=O)C(C)S4)CC2)cc1 (stereo unspecified)	-	9.28µM	-	-
CCN1C(=O)[C@H]2[C@@H](c3ccc(-c4ccc(C(C)=O)cc4)cc3)N[C@@](Cc3ccccc3)(C(=O)OC)[C@H]2C1=O	10µM	13µM	-	.
Cc1ccc(C2CC(c3cccs3)=NN2C(=O)CSC2=NN3CCCC(=O)N=C3S2)cc1 (stereo unspecified)	1µM	9.3µM	-	-
CO[C@H]1[C@H](O)[C@H](O[C@@H]2[C@H](Oc3cccc4c(O)c5c(=O)oc6ccc(C)c7c(=O)oc(c34)c5c67)O[C@@H](C)[C@H](O)[C@H]2O)O[C@@H](C)[C@@H]1O	.	.	.	-
CCOC(=O)N1CCC2(CC1)C(C#N)=C(N)Oc1c2c(C)nn1-c1cccc(Cl)c1	-	9.28µM	-	-
CNC(=S)N1CCN(c2nc(-c3ccc(Cl)cc3)cs2)CC1	7.38µM	?	-	-
O=C(Nc1nncs1)C1CC(=O)N(CCc2ccc(F)cc2)C1 (stereo unspecified)	-	-	-	-
N#CC1=C(N)S[C@H](C(=O)C23CC4CC(CC(C4)C2)C3)[C@H]1c1ccncc1	4.65µM	10.4µM	-	-
COc1ccccc1NC(=O)Nc1nc(CC(=O)N2CCN(c3ccc(F)cc3)CC2)cs1	?	9.3µM	-	.
Cc1ccc(N=C(NOC(=O)c2ccccc2)c2nonc2N)c(C)c1	5.9µM	?	-	-
CCOC(=O)C1CCN(C(=O)C2CCN(S(=O)(=O)c3cc(Cl)ccc3Cl)CC2)CC1	-	?	-	-
C/C(=N\NC(=O)c1sccc1C)c1ccncc1	7.4µM	-	-	-
CN(C)CCNC(=S)Nc1ccc(-c2nc3ccccc3[nH]2)cc1	?	-	-	.
OCCC#Cc1ccc(CN2CCN(CCc3ccccc3)C(CCO)C2)cc1 (stereo unspecified)	8.3µM	?	-	-
CN(C)CCN1C(=O)c2oc3ccc(Cl)cc3c(=O)c2C1c1cccc(Br)c1 (stereo unspecified)	-	1.9µM	-	-
COC(=O)c1cc(C(=O)OCC(=O)NCc2cccs2)cc([N+](=O)[O-])c1	-	-	-	.
COc1cccc(-c2csc(N3CCN(C(=O)NC45CC6CC(CC(C6)C4)C5)CC3)n2)c1	-	11.7µM	-	?
COc1ccc(C)cc1S(=O)(=O)N1c2ccc(C)cc2C2CN(C)CCC21 (stereo unspecified)	10µM	?	-	.
Nc1nc(Nc2ccccc2)nc2ccccc12	?	3.3µM	-	-
Cc1ccc(NC(=O)CN2C(=O)NC(Cc3ccccc3)C2=O)cc1Cl (stereo unspecified)	-	-	-	.
COC(=O)c1ccccc1S(=O)(=O)N1CCC(C(=O)NC2CCCCC2)CC1	-	-	-	.
Cc1nn(Cc2ccccc2)c(C)c1C(=O)NCC(c1cccs1)N1CCOCC1 (stereo unspecified)	-	?	-	.
COc1ccccc1NC(=O)CN1CCN(CC(=O)Nc2ccc(F)cc2F)CC1	4.1µM	-	-	-
COc1ccccc1N1CCN(C(=O)c2cccc(S(=O)(=O)N3CCCCCC3)c2)CC1	?	13.1µM	-	.
O=C(NCc1ccccc1)C(c1ccc(F)cc1)N(Cc1ccc2c(c1)OCO2)C(=O)Cn1nnc(-c2cccs2)n1 (stereo unspecified)	-	10.4µM	-	-
SMILES	Pf growth 96h	Pf growth 48h	SARS PLpro yeast	NS1 inh
CCOC(=O)c1ccc(NC(=O)c2cccc(S(=O)(=O)N3c4ccccc4CC3C)c2)s1 (stereo unspecified)	?	11.7µM	-	-
O=C(COC(=O)/C=C/c1cccc(C(F)(F)F)c1)NC1CCS(=O)(=O)C1 (stereo unspecified)	-	-	-	.
O=C(NNC(=O)C1CC1)c1cc(Br)c(Br)s1	.	.	-	.
C=C1CCC2C(C)(C)[C@@H](O)CC[C@@]2(C)[C@@H]1COc1ccc2ccc(=O)oc2c1 (stereo partly specified)	5.2µM	12µM	-	-
CCOC(=O)c1c(C)n(-c2ccc(C)cc2)c2ccc(OCC(O)CN3CCN(C)CC3)cc12 (stereo unspecified)	-	9.3µM	-	.
CC(=O)Nc1ccc(S(=O)(=O)NCC(=O)OCC(=O)N2CCCCCC2)cc1	-	-	-	.
O=C(COC(=O)c1ccccc1C(=O)OCC(=O)NCCc1c[nH]c2ccccc12)NCCc1c[nH]c2ccccc12	12µM	9.3µM	-	.
NS(=O)(=O)c1cccc(NC(=O)CSc2nnc(-c3ccccc3F)n2C2CC2)c1	-	-	-	-
COc1ccccc1CCC(=O)Nc1ccc2c(c1)CN(Cc1ccc(CO)o1)CC2	?	13.1µM	-	-
O=CN1CCN(C(=O)C(=O)c2cn(CC(=O)N3CCCCC3)c3ccccc23)CC1	-	-	-	-
